Experimental data from PubChem BioAssay (NCI).
About 83,000 compounds went through this panel and 20% of them were active in at least one assay; those are over-represented in the sample as a whole.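 Cell lines were cultured in 96-well plates, exposed to a single compound concentration, and assessed for percent growth 48 hours later.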 Calls of active or inactive are those of the source. How the source made its calls: active means growth percent below 10; inactive means the rest.

Each compound was assayed on HL-60(TB) leukemia (assay: NCI-60 one-dose screen, 48 h (100 = growth as untreated, 0 = no growth, -100 = all killed)). Conditions: 10 µM unless noted.

Structure (SMILES)	growth
C(=C\c1nc2ccccc2s1)/c1ccc(N2CCOCC2)s1	24% (inactive)
CN1C(=O)N(C)C2C1NN=c1s/c(=C\c3cccnc3)c(=O)n12 (configuration not stated)	82.7% (inactive)
COc1cc(/C=C/C(=O)c2c(C)nc3ccccc3c2/C=C/c2ccccc2)cc(OC)c1OC	-6.84% (active)
O=C1NC(=O)c2c1c1c3ccccc3ccc1c1[nH]c3ccc(Br)cc3c21	18.7% (inactive)
O=C1/C(=C/c2ccc([N+](=O)[O-])cc2)Oc2ccc(O)cc21	86.1% (inactive)
CN1CCN(Cc2ccc(NC(=O)c3[nH]ncc3Nc3ncnc4[nH]ccc34)cc2)CC1	-31.4% (active)
COc1ccc(/C=C/C(=O)c2cccc(NS(C)(=O)=O)c2)cc1	79.6% (inactive)
